Here are results for 15 compounds from PubChem BioAssay.

A short description of assay [1]: A549 cell viability effects, profiling panel, calcein-AM fluorescence, 48 h, basal (AID 1162). The settings on record: higher = more signal.
The nature of assay [2]: adipocyte viability effects, profiling panel, cell-based, 3T3-L1 adipocytes, calcein-AM fluorescence, 48 h, basal (AID 1163). The settings on record: 3T3-L1 adipocytes viability, higher = more signal.
Assay [3] is described as follows: HepG2 cell viability effects, profiling panel, calcein-AM fluorescence, 48 h, basal (AID 1164). Particulars: higher = more signal.
The nature of assay [4]: MM1S cell viability effects, profiling panel, calcein-AM fluorescence, 48 h, basal (AID 1165).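 Also: viability of MM1S multiple myeloma cells under basal unstimulated conditions.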 The settings on record: higher = more signal.
Assay [5] in a line: basal RPMI8226 viability, no added stimulus, profiling panel, cell-based, calcein-AM fluorescence, 48 h, PK04 Diversity Set (AID 1166).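 Also: cells grown under basal conditions without added stimulus.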 Particulars: RPMI8226 myeloma viability, higher = more signal.
Assay [6] in a line: basal HepG2 mitochondrial membrane potential changes, profiling panel, cell-based, JC-1 fluorescence, 24 h, 100 nL compound (AID 1167). Particulars: higher = more signal.
Assay [7] can be described thus: basal 3T3-L1 adipocyte mitochondrial potential changes, profiling panel, cell-based, JC-1 fluorescence, 3T3-L1 adipocytes, 24 h, 100 nL compound (AID 1168). Particulars: JC-1 mitochondrial fluorescence, higher = more signal, called active from +8 up or from −8 down.
Assay [8] is described as follows: basal RPMI8226 mitochondrial membrane potential changes, profiling panel, cell-based, JC-1 fluorescence, 24 h, 100 nL compound (AID 1169). Particulars: RPMI8226 myeloma, JC-1 mitochondrial potential fluorescence, higher = more signal.
Assay [9] can be described thus: basal MM1S mitochondrial membrane potential changes, profiling panel, cell-based, JC-1 fluorescence, 24 h, 100 nL compound (AID 1170). The settings on record: higher = more signal.
Assay [10] can be described thus: A549 lung cancer cell viability effects, profiling panel, resazurin fluorescence, 24 h, PK04 Diversity Set (AID 1171). The settings on record: higher = more signal, called active from +8 up or from −8 down.

SMILES strings stand for the structures. Active and inactive are the calls of the source.
Also: test concentration not given here.

`CCCC[C@@H](O)C1=C(COc2ccccc2)Cn2c(=O)n(-c3ccccc3)c(=O)n2[C@H]1CO`: the z-score was 0.753 in assay [1]; 0.409 in [2]; -0.0994 in [3]; 0.356 in [4]; -1.02 in [5]; -0.368 in assay [6]. For the same compound, the z-score was 0.334 (inactive) in assay [7], 0.42 in assay [8], 0.277 in assay [9] and -0.515 (inactive) in [10].
Turning to `O=C1C2C=CC(C(O)c3ccc(Br)cc3)N(Nc3ccccc3)C2C(=O)N1c1ccccc1` (stereo not given), the z-score in assay [1] was -1.17; in assay [2], -1.45; in assay [3], -0.5; in assay [4] it was -1.27; in assay [5] it was 0.134; in assay [6] it was -1.92. In addition, the z-score in assay [7] was -0.711 (inactive); in assay [8] it was -0.163; in assay [9], -0.0898; in assay [10] it was -0.201 (inactive).
In the case of `Cc1ccc(F)cc1S(=O)(=O)N[C@@H]1CCN(C(=O)c2ccc(OC(C)C)cc2)C1`, the z-score is 0.0926 in [1]; -1.39 in assay [2]; -0.471 in [3]; 0.0842 in assay [4]; -0.705 in assay [5]; -0.14 in [6]. The z-score in [7] was -0.0993 (inactive); in [8], -0.276; in assay [9], -0.497; in [10], -0.216 (inactive).
With `O=C1C[C@@](C(=O)O)(c2ccc([N+](=O)[O-])cc2)[C@@H](c2ccc(CO)cc2)N1CC12CC3CC(CC(C3)C1)C2`, the z-score is 0.0051 in assay [1]; 0.0068 in assay [2]; 0.313 in assay [3]; -1.49 in assay [4]; -2.4 in assay [5]; 0.609 in assay [6]. Further, the z-score in [7] was 0.473 (inactive); in [8], -0.15; in assay [9], -0.811; in assay [10], 0.689 (inactive).
Turning to `CN(C)C(=O)[C@@]1(CCS(=O)(=O)c2ccccc2)N=C(c2ccc(OCCCO)cc2)O[C@H]1c1ccccc1CN=[N+]=[N-]`, the z-score in assay [1] is 1.29; in assay [2] it was 0.828; in [3], -0.294; in assay [4], -0.582; in assay [5] it was -0.314; in assay [6], 0.548. Moreover, the z-score was -0.264 (inactive) in assay [7], -0.114 in assay [8], -1.31 in [9] and 0.712 (inactive) in [10].
For the compound `COC(=O)[C@@]1(Cc2ccc(OC)cc2)[C@H]2c3cc(C(=O)N(C)C)n(CCF)c3C[C@H]2CN1C(=O)c1ccccc1`, the z-score was -0.444 in assay [1]; -0.228 in [2]; -0.0897 in assay [3]; 0.841 in assay [4]; -0.111 in [5]; 1.49 in assay [6]. In addition, the z-score in assay [7] was 0.454 (inactive); in assay [8] it was -0.339; in [9], -1.55; in assay [10], -0.391 (inactive).
For `COCCOC(=O)N1C(=O)[C@@]2(c3cc(C#Cc4ccc(OC)cc4)ccc31)[C@H](c1ccc(OCCO)cc1)N1[C@H](c3ccccc3)[C@H](c3ccccc3)OC(=O)[C@H]1[C@@H]2C(N)=O`, the z-score in assay [1] was -0.383; in [2] it was 0.806; in assay [3], -0.792; in assay [4], -1.14; in [5], -2.7; in assay [6], -0.617. Moreover, the z-score in assay [7] was 1.98 (inactive); in [8], -0.65; in [9] it was -1.11; in assay [10], -0.588 (inactive).
For the compound `C[N+](C)(C)CCCC[C@@H]1NC(=O)[C@@H]2C[C@H](C(=O)NCCCCCNC(=O)CS)[C@H](c3cccc(OCCO)c3)N2C1=O`, the z-score in assay [1] was 0.884; in [2] it was -0.0052; in assay [3] it was 0.289; in assay [4], -0.0724; in assay [5] it was -1.31; in assay [6] it was 1.8. The z-score is -0.364 (inactive) in assay [7], 0.245 in assay [8], -0.243 in [9] and 0.764 (inactive) in assay [10].
Turning to `COc1ccc([Si](C)(C)[C@@H]2[C@@H](CC(=O)N(CCO)Cc3ccccc3)O[C@]3(C(=O)N(Cc4ccc(N5CCOC5=O)cc4)c4ccccc43)[C@H]2C)cc1`, the z-score in assay [1] is -0.65; in assay [2], 0.603; in [3], -1.94; in [4], -2.35; in assay [5], -4.21; in assay [6], -0.0678. Moreover, the z-score in assay [7] was 1.19 (inactive); in [8] it was -1.01; in assay [9], -1.29; in assay [10], -1.61 (inactive).
In the case of `C=C(CCCC)/C(=C/C[C@H](OC(=O)c1ccncc1)c1ccc(CO)o1)c1cc(C(=O)OC)ccc1OC`, the z-score in assay [1] was -0.705; in [2], -0.0954; in assay [3], -0.677; in [4] it was -3.18; in assay [5], -1.04; in assay [6], -0.132. Further, the z-score in [7] was -0.991 (inactive); in assay [8] it was -0.375; in [9] it was -0.207; in assay [10], -0.401 (inactive).
As for `CCCNC(=O)[C@@H]1c2ccccc2C(=O)N(CC23CC4CC(CC(C4)C2)C3)[C@H]1c1ccc(CO)cc1`, the z-score in [1] was -0.242; in assay [2] it was 0.487; in assay [3], 0.275; in assay [4], -0.671; in [5] it was -2.49; in [6] it was 1.81. In addition, the z-score is -0.0153 (inactive) in [7], -0.236 in [8], 0.141 in assay [9] and 0.704 (inactive) in assay [10].
In the case of `Cc1ccc(-c2cccc(=O)o2)cc1`, the z-score is -0.104 in assay [1]; 0.796 in assay [2]; -0.117 in assay [3]; 0.0881 in [4]; -0.774 in [5]; -1.35 in assay [6]. Further, the z-score was -0.263 (inactive) in [7], -0.177 in [8], -0.299 in assay [9] and -0.0164 (inactive) in [10].
Turning to `Cc1ccc(C(C)CC(O)C2C=CC3C(=O)N(Cc4ccccc4)C(=O)C3N2n2cnnc2)o1` (stereo not given), the z-score in assay [1] is -0.732; in assay [2], -0.126; in [3] it was -0.705; in [4], -0.427; in [5] it was -1.63; in assay [6], -0.254. Besides, the z-score in [7] was -1.24 (inactive); in [8] it was -0.168; in assay [9], 1.24; in [10], -1.34 (inactive).
In the case of `Cc1ccc(S[C@]2(C(=O)NCC(C)C)CC(=O)N(C3CCCCC3)[C@@H]2c2ccc(CO)cc2I)cc1`, the z-score in assay [1] is -0.62; in assay [2], -0.395; in [3], -0.885; in assay [4], -3.28; in assay [5], -3.46; in [6] it was 0.752. In addition, the z-score is 0.49 (inactive) in assay [7], -0.947 in [8], 0.0655 in assay [9] and 1.3 (inactive) in assay [10].
Regarding `NC(=O)NCC#Cc1ccc2c(c1)[C@]1(C(=O)N2)[C@H](c2ccc(O)cc2)N2[C@H](c3ccccc3)[C@H](c3ccccc3)OC(=O)[C@H]2[C@@H]1C(=O)NC[C@H](O)c1ccccc1`, the z-score in assay [1] was 0.544; in assay [2], 0.192; in assay [3], -0.0875; in assay [4], -0.106; in assay [5] it was 0.0231; in assay [6] it was 0.163. The z-score in assay [7] was -0.0491 (inactive); in [8], -0.888; in assay [9] it was 0.481; in assay [10] it was 0.716 (inactive).
